Measurements taken from PubChem BioAssay AID1986 (Sanford-Burnham Center for Chemical Genomics, 2009).
The whole screen tested about 290,000 compounds, of which about 890 (0.31%) were called active. Cut-off read from the data, not from the text of the source: active = inhibition mostly above about 52% (no sharp cut-off); inactive = mostly below about 76%. Only a selection was taken, and actives are over-represented in it overall.

Assay: inhibitors of HIV fusion peptide binding, primary screen, biochemical, uHTS, fluorescence dequenching (AID 1986)
Conditions: cell-free peptide binding, 30 min, stronger effect = higher value
[1] = measured here: repeat confirmation average inhibition, at 18.6 µM

Structure (SMILES) | inhibition (at 20 µM) | inhibition [1] [%]
O=C1CCC/C(=N/NC(=O)c2sc3ccccc3c2Cl)C1 | 81.5% (inactive) | 39.7
O=C(O)CCCNc1cc(N2CCC3(CC2)OCCO3)c2noc3c2c1C(=O)c1ccccc1-3 | 58.7% (active) | –
CCOc1cc(-c2nc(-c3ccncc3)no2)cc(OCC)c1OCC | 0.5% (inactive) | –
O=c1c2[nH]c3cccc(Cl)c3c2ncn1Cc1ccncc1 | 0.2% (inactive) | –
CCOC(=O)C1=C(O)/C(=C/c2cc(OC)c(O)c(OC)c2)SC1=Nc1ccc(OC)cc1 | 32.3% (inactive) | –
COc1cc(/C=N/Nc2nc3ccccc3s2)cc([N+](=O)[O-])c1O | 55.5% (active) | –
N#CC1=C(N)n2c(s/c(=C\c3ccco3)c2=O)=C(C#N)C1c1ccco1 (centres undefined) | 26% (inactive) | –
CC(C)CC1=C/C(=C/c2ccc(-c3ccccc3)o2)C(=O)O1 | 51.7% (active) | –
CCCCN(C)CCNC(=O)CN1C(=O)CSc2ccc(S(=O)(=O)N3CCOCC3)cc21 | 1% (inactive) | –
CC1=C(C#N)c2nc(N)c(C#N)c(C)c2/C1=C\c1ccc(OCC(=O)O)c(Cl)c1 | 28% (inactive) | –
Cc1ccc(N=C2NC(=O)/C(=C/C=C/c3ccco3)S2)cc1 | 52.6% (inactive) | 1.5
CCCCOC(=O)c1ccc(N=Nc2c(C)c(C#N)c(O)[nH]c2=O)cc1 | 77.6% (active) | 93.8
Cc1ccc(S(=O)(=O)N(CC(=O)Nc2ccccc2C(=O)O)c2ccccc2C)cc1 | 9.7% (inactive) | –
COc1ccc(CCNC2CC(=O)N(CCc3ccccc3)C2=O)cc1 (centres undefined) | 0.5% (inactive) | –
COC(=O)[C@H](CCSC)NC(=O)NCCC1=CCCCC1 | 0.8% (inactive) | –
CCN1C(=O)/C(=C/N2CCc3ccccc3C2)SC1=S | 0.4% (inactive) | –
Cc1cccn2cc(CCNC(=O)c3ccco3)nc12 | -0.6% (inactive) | –
COc1cc2c(cc1NC(=O)CSc1ccc(C)cc1)oc1ccccc12 | 0.2% (inactive) | –
CCOc1ccccc1N(CC(=O)NCCc1ccccc1)C(=O)CCC(=O)Nc1ccccn1 | 0% (inactive) | –
Cc1ccc2c(C(=O)CN3CCCC(C)C3)c(C)[nH]c2c1 (centres undefined) | -0.5% (inactive) | –
CCOC(=O)CC1C(=O)NCCN1c1nc2ccc(C)cn2c(=O)c1/C=C1\SC(=S)N(CC(C)C)C1=O (centres undefined) | 109% (active) | 147
COc1cc(/C=N/NC(N)=O)ccc1OCC(=O)Nc1ccc(C)c(C)c1 | 11.1% (inactive) | –
Cc1ccc(/C=C2\SC(=S)N(Cc3ccccc3)C2=O)o1 | -3.6% (inactive) | –
CSC1=NSC2=NC(=O)/C(=C/c3coc4ccccc4c3=O)C(=N)N12 | 91.2% (active) | –
CN(C)c1ccc(/C=C2\CCC/C(=C\c3ccccc3)C2=O)cc1 | 80.8% (active) | 70.4
Nc1cc(=O)[nH]c(SCC(=O)N2N=C(c3ccc4ccccc4c3)CC2c2ccccc2)n1 (centres undefined) | -0.7% (inactive) | –
COc1cc(OC)c(-c2c3cc(O)c(=O)cc-3oc3cc(O)c(O)cc23)cc1OC | 82.9% (active) | –
O=C(COC(=O)CCCOc1ccccc1)NNC(=O)c1ccc([N+](=O)[O-])cc1 | -0.7% (inactive) | –

Structure (SMILES) | inhibition (at 20 µM) | inhibition [1] [%]
COc1cccc2c(=O)c(C(=O)O)c[nH]c12 | 2% (inactive) | –
Cn1cnnc1SCC(=O)Nc1ccc(Cl)cc1 | 1.9% (inactive) | –
CS(=O)(=O)C1=NSC2=NC(=O)/C(=C\c3ccc(-c4ccccc4)o3)C(=N)N21 | 34.9% (inactive) | –
O=[N+]([O-])c1sccc1CS(=O)(=O)c1ccccc1 | -1.5% (inactive) | –
Oc1ccc(Br)cc1/C=N/n1c(-c2ccccc2)n[nH]c1=S | 6% (inactive) | –
COc1ccccc1N1C(=O)C2C(C(=O)c3ccccc3)=NN(c3ccccc3OC)C2C1=O (centres undefined) | 59.5% (inactive) | 13.2
COCCNC(=O)/C(C#N)=C/c1ccc(N2CCOCC2)o1 | 15.1% (inactive) | –
CC(C)(C)/C(O)=C(/C#N)c1nc2ccccc2[nH]1 | -1.6% (inactive) | –
O=C(O)c1ccccc1Nc1ccccc1C(=O)O | 4% (inactive) | –
COc1ccc(CC(=O)N(C)CC(=O)Nc2ccccc2SC)cc1 | 3.4% (inactive) | –
N#Cc1c(-c2ccccc2)cc(-c2ccco2)c(C#N)c1N | 70.5% (active) | –
NC(=O)C1CCN(C(c2ccccc2Cl)c2nnnn2CC2CCCO2)CC1 (centres undefined) | 1.1% (inactive) | –
Cc1ccccc1NC(=O)c1c(C)[nH]c(=S)c(C#N)c1-c1ccco1 | 66.5% (active) | –
O=C(Nc1cccc(S(=O)(=O)N2CCCCC2)c1)c1ccccc1NS(=O)(=O)c1ccc(F)cc1 | 58% (inactive) | 26
Cn1cc(/C=C2\SC(=S)N(NC(=O)c3ccccc3)C2=O)c2ccccc21 | 122% (inactive) | 17.7
CCNc1ccc(Br)cc(C(=O)/C=C/c2ccc(Cl)cc2Cl)c1=O | 63.3% (inactive) | 13.7
CCCOc1cccc(C(=O)N(Cc2ccc(OC)c(OC)c2)C2CCS(=O)(=O)C2)c1 (centres undefined) | 1% (inactive) | –
Cc1ccc(N=C2NC(=O)S/C2=C\c2ccco2)cc1 | 47.8% (inactive) | –
COc1ccc(Br)cc1C(=O)Nc1ccc(N2CCCC2)cc1 | -1.9% (inactive) | –
Cc1ccc(/C=C2/SC(=S)N(C3CCCCC3)C2=O)o1 | 32.1% (inactive) | –
CCN(CC)c1nc2c3c(nc4c(c3c1C#N)CC(=O)N4c1ccc(Cl)cc1)NC(C)=N2 | 16.3% (inactive) | –
COc1cc(-n2nnnc2SC)c(OC)cc1Cl | 2.2% (inactive) | –
COc1ccc(OC)c(-c2oc3ccccc3c(=O)c2O)c1 | -0.8% (inactive) | –
N#CCCN(/N=C/c1cccnc1)C1=NS(=O)(=O)c2ccccc21 | -1.4% (inactive) | –
O=C(O)COc1ccc(/C=C2\SC(=Nc3ccccc3)N(c3ccccc3)C2=O)cc1 | 36.9% (inactive) | –
COc1ccccc1-n1c(C)nc2cc(C(=O)NCC3CCCO3)ccc21 (centres undefined) | 0.3% (inactive) | –
c1ccc2c(c1)nc(CN1CCOCC1)n1c3ccccc3nc21 | 2.2% (inactive) | –
